Sampled rows, rich in hits. Any-hit rate of the full collection: about 1.1%.
USP7 block: inhibitors of human USP7 deubiquitinase | Q93009 | purified USP7, Ub-rhodamine cleavage fluorescence | inhibition, % at 20 µM | 0.3% of 47,000 active | AID 1645854
OTUD3 block: blocks human OTUD3 ubiquitin-rhodamine cleavage | Q5T2D3 | purified OTUD3, Ub-rhodamine fluorescence, 2 h | inhibition, % at 25 µM | 0.7% of 47,000 active | AID 1645858
Target sequence (Q5T2D3 whole entry, looked up): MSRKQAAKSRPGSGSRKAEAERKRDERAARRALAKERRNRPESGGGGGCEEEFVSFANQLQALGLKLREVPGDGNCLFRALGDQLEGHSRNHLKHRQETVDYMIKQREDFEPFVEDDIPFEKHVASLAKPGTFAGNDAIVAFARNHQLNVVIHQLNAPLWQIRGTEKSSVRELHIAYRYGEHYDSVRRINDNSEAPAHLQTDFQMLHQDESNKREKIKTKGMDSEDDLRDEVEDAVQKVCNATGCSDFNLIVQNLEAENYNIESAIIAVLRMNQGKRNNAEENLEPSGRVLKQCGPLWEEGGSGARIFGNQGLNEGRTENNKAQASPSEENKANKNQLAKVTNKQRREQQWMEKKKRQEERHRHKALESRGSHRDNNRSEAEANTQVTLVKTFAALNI
UCHL1 block: human UCHL1 deubiquitinase inhibition; AID 1645859; inhibition, % at 20 µM; purified UCHL1, Ub-rhodamine cleavage fluorescence; 0.2% of 47,000 active
Target sequence (P09936 whole entry, looked up): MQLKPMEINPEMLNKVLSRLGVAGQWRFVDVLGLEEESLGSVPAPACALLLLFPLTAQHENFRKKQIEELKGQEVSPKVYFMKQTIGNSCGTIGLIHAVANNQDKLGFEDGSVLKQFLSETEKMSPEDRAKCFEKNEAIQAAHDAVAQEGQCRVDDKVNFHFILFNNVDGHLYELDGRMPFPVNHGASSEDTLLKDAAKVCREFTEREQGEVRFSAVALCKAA
* hit, by the source's call; . = no result given. No stated cut-off is given here; in the data, active means inhibition above about 30%; inactive means the rest.

SMILES | USP7 block | OTUD3 block | UCHL1 block
N#Cc1cccc(NC(=O)Nc2cccn(Cc3ccccc3F)c2=O)c1 | -63.4 | 83.8* | 34.7*
COc1ccc(-c2cc3nc([C@H](C)NC(=O)Cc4ccccc4C)nn3cn2)cc1 | 32.2* | 46.7* | 3.6
O=C(c1cc2ccccc2o1)N1CCc2sccc2C1c1ccccc1 (stereo not given) | 4.4 | 4.9 | -2.8
Cn1c(CN2CCOCC2)nnc1SCC(=O)N1CCCC1 | 6.1 | 3.6 | 1.3
Cc1cnn(CC2CCCN2Cc2nc(C3CC3)no2)c1 (stereo not given) | -4.3 | -10.3 | -2.2
O=C(Nc1ccc(-c2nn3cnnc3s2)cc1)c1ccc(Br)cc1 | 3.4 | -0.8 | -0.6
CCc1cc2c(cc3n2CC(C)(C(=O)NC2CCCCC2)N(CCOC)C3=O)s1 (stereo not given) | -8.9 | 9.2 | 1.8
Cc1nn2c(S(=O)(=O)N3CCN(c4ccccc4)CC3)c(C)nc2s1 | -0.4 | -2.7 | 0.1
COc1cc(NC(=O)c2ccc3c(c2)OCO3)ccc1-c1cc2ccccc2oc1=O | 24.7 | 54.6* | 5.1
CCCCCCCC/C=C\CCCCCCCC(=O)O | 5.1 | -2.1 | 0.7
Cc1ccc(-c2nc(NC(=O)COc3cc(C)cc(C)c3)no2)cc1 | 4.0 | -7.2 | -1.9
O=C(c1cnc2[nH][nH]c(=O)c2c1)c1cc(Cl)cc(Cl)c1O | 78.9* | 71.2* | 61.9*
O=C(c1cnco1)N1CCCCC1c1ncc(Cc2ccc(Cl)cc2)o1 (stereo not given) | -5.9 | 10.8 | 2.2
COc1ccc(C(=O)Nc2ccccc2C(=O)NC(Cc2ccc(O)cc2)C(=O)NNC(=O)c2ccccc2Cl)cc1 (stereo not given) | 12.1 | 74.9* | 3.4
O=C(Cc1ccccc1[N+](=O)[O-])Nc1cnn(Cc2ccc(F)cc2)c1 | -2.9 | 1.5 | -2.8
COc1cccc2sc(N3CCN(C(=O)C4CCCCC4)CC3)nc12 | -87.1 | 3.5 | -2.5
C[C@@H]1OC(O[C@@H]2C[C@H](c3ccc4c(c3O)C(=O)C3=C(C4=O)[C@@]4(OC5CC[C@H](O)[C@H](C)O5)C(=O)C[C@](C)(O)C[C@@]4(O)C=C3)O[C@H](C)C2O)CC[C@@H]1O[C@H]1C[C@@H](O)[C@H](O)[C@@H](C)O1 (stereo not given in full) | -120.3 | -85.3 | -142.5
CCN(CC)S(=O)(=O)c1ccc(OC)c(Nc2nc(-c3ccccc3)nc3ccccc23)c1 | 5.9 | 10.3 | 1.6
Cc1ccc(-n2nc(C(=O)NC3CCCCC3)c3ncn(C)c(=O)c32)cc1 | 1.5 | -7.8 | -2.2
O=C(NC1CC1)c1ccc(CN2C(=O)C3CCCN3C(=O)c3ccccc32)cc1 (stereo not given) | 7.9 | 5.8 | 2.5
CCC[C@H]1O[C@@H]2CC(=O)O[C@@H]2C2=C1C(=O)c1c(O)cccc1C2=O | -39.7 | 51.5* | 14.3
COc1ccc(-c2cc3nc(C4CCN(C(=O)OC(C)(C)C)CC4)c(C(=O)Nc4ccc(C)c(Cl)c4)cn3n2)cc1 | 3.6 | 2.1 | -5.4
Cn1nccc1C(=O)N1CCCCC1c1ncc(Cc2ccc(Cl)cc2)o1 (stereo not given) | -12.1 | 35.2* | 1.3
CSc1ncccc1C(=O)Nc1ccnn1Cc1ccccc1 | 2.8 | -4.7 | 0.4
CC(=O)O[C@@H](C/C=C(\C)C(=O)O)[C@@H](C)[C@H]1C[C@H](OC(C)=O)[C@@]2(C)C3=CC[C@H]4C(C)(C)[C@H](OC(C)=O)CC[C@]4(C)C3=CC[C@]12C | 92.7* | 92.1* | 57.5*
SMILES | USP7 block | OTUD3 block | UCHL1 block
Cc1ccc(-c2ccc(N3CCOCC3)nn2)cc1S(=O)(=O)N1CCOCC1 | -8.8 | -8.8 | -5.0
CC(=O)Nc1onc(C)c1-c1ccc(C)c(S(=O)(=O)Nc2cccc(F)c2)c1 | 5.9 | 7.3 | 1.8
Cc1cc(NC(=O)c2ccccc2F)ccc1-c1cc2ccccc2oc1=O | 7.7 | 2.6 | 6.9
COc1ccc(NC(=O)c2cc(-c3cccnc3)n(-c3ccccc3)n2)c(OC)c1 | 8.4 | 12.5 | 4.2
Cc1ccc(C2=Nc3ccccc3N(CC(=O)Nc3cccc(C)c3C)C(=O)C2)cc1C | 11.7 | 30.8* | 2.1
COc1cccc(N2CCN(C(=O)C3c4ccccc4C(=O)N(C)C3c3cccs3)CC2)c1 (stereo not given) | -1.9 | -21.7 | -0.3
CCOc1ccccc1CN1CCC(N2CCc3ccccc3C2)CC1 | -2.4 | -0.2 | -1.6
CC(C)(C)C(=O)N1CCCC(c2cncc(-c3ccn[nH]3)n2)C1 (stereo not given) | -0.8 | -10.6 | -2.2
CC1(C)Cc2nc(-c3ccccc3)nc(SCC(=O)Nc3ccccc3)c2CO1 | 3.6 | -0.4 | -0.1
Cc1cc(C(=O)Nc2ccc3nc(N4CCN(c5ncccn5)CC4)cc(C)c3c2)ccc1[N+](=O)[O-] | 2.6 | -2.8 | 5.0
COc1ccccc1-c1nc(-c2cn(-c3ccc(C)cc3)nn2)no1 | 4.8 | 10.9 | 2.1
O=C(CCn1nnc2ccccc21)N1CCCC(c2ccnc3ncnn23)C1 (stereo not given) | 0.3 | -7.9 | -3.1
COCCn1cc(CN2CCC(O)(c3ccccc3F)CC2)c2ccccc21 | 3.2 | 18.6 | -0.2
CCOc1cccc(-c2noc(-c3nn(-c4ccccc4)ccc3=O)n2)c1 | 21.0 | 40.2* | 7.5
O=C(COC(=O)c1ccc(F)cc1)Nc1ccc2[nH]c(=O)[nH]c2c1 | 11.7 | 9.7 | 5.2
CCn1nc(C)c(CNC(=O)c2[nH]c3ccc(C)cc3c2NC(=O)c2cccc(C)c2)c1C | 15.8 | 71.0* | 7.3
Cc1ccc(-c2nc(NC(=O)COc3ccc(Cl)cc3)no2)cc1 | 63.5* | -1.1 | 27.8
CC(C)(NC(=O)Cc1ccccc1)c1nc2c(c(C(N)=O)n1)OCO2 | . | 10.8 | 1.1
C=C[C@@]1(C)CC[C@H]2C(=CC[C@@H]3[C@]2(C)CCC(=O)[C@]3(C)CO[C@@H]2O[C@H](CO)[C@@H](O)[C@@H](O)[C@@H]2O)C1 | -39.6 | 7.1 | 5.5
O=c1ccc(-c2cc3ccccc3o2)cn1Cc1ccccc1-c1ccccc1 | 5.0 | 46.5* | 38.2*
Cc1cccc(N2CCN(C(=O)c3cnc(N4CCN(C)CC4)nc3C)CC2)c1C | -2.4 | -16.5 | -1.3
CC(C)CC1OC(=O)CCNC(=O)C(Cc2ccccc2)N(C)C(=O)C(C(C)C)N(C)C(=O)C(Cc2ccccc2)NC(=O)C2C(C)CCN2C1=O (stereo not given) | -18.7 | 3.1 | -0.4
CC(c1ccccc1)N1CC(O)=C(c2nc3ccccc3s2)C1=N (stereo not given) | 30.2* | 6.7 | 0.1
O=C1C[C@@H](O)[C@H](O)[C@@]23O[C@@]12C1(Oc2cccc4cccc(c24)O1)[C@@H]1O[C@@H]1[C@@H]3O | -24.0 | 33.1* | 0.2
O=C(c1cnc2oc3ccccc3c2c1)c1ccccc1O | 1.0 | 5.4 | 1.3
SMILES | USP7 block | OTUD3 block | UCHL1 block
COc1cc2ncc(S(=O)(=O)c3ccccc3)c(N3CCC(C(N)=O)CC3)c2cc1OC | -1.3 | -8.8 | -3.1
CCOC(=O)C1=C(CN2CCC3(CC2)OCCO3)NC(=O)NC1c1ccc(OC)cc1 (stereo not given) | 2.2 | 15.1 | -0.6
COc1ccccc1C(=O)N1CCC2(CC1)CO[C@@H]1c3ccccc3OC(C)(C)[C@H]1C2 | -0.2 | -8.5 | 3.0
Cc1cccc(CCNC(=O)c2ccc(CNS(=O)(=O)c3ccc(F)cc3)cc2)c1 | 3.6 | -0.7 | 0.1
Cc1noc(-c2ccc3nnc(CC(=O)Nc4ccc(F)c(C)c4)n3c2)n1 | 0.7 | -5.1 | -2.8
CC(=O)N1[C@@H]2CN(C(=O)c3cc(-c4cn(C)nc4C)no3)[C@@H]3CCCC[C@H]1[C@]3(C)C2 | 1.7 | 11.8 | 1.7
C[C@@H](NC(=O)C1CCCCC1)c1nc2cc(-c3ccccc3F)ncn2n1 | 6.1 | 3.4 | 2.2
